Here are results for twelve molecules from PubChem BioAssay (NCATS).

A short description of test [1]: qHTS assay to identify small molecule inhibitors of chordoma cells - UCH-1 (AID 1259355). Further: nearly all actives have a fitted effect of over 55% in size. The method, boiled down: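 800 cells/well, overnight attach; compounds pinned at 15 concs, then auranofin/camptothecin/doxorubicin/rubitecan/topotecan combo added; 48hr 37 C, 5% CO2; CellTiter-Glo, 30min RT, luminescence.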
(qHTS replaces the single test concentration by a dilution series.)

The nature of test [2]: qHTS assay to identify small molecule inhibitors of chordoma cells - UCH-2 (AID 1259356).
Test [3] can be described thus: P-glycoprotein substrates identified in KB-8-5-11 adenocarcinoma cell line, qHTS therapeutic library screen (AID 1346987). Further: nearly all actives have a fitted effect of over 65% in size. Further: potency means the concentration at half of the fitted maximal effect. In a few lines: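 Compounds are pinned in dose-response onto KB-8-5-11 cells (500 cells/well, colchicine-free medium) and left 72 h at 37 degree C. CellTiter-Glo luminescence then yields AC50 values.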
Test [4] is described as follows: NS1 protein of Zika virus - qHTS assay to identify small molecule inhibitors in human HEK 293 cells (AID 1347053). Further: nearly all actives have a fitted effect of over 55% in size. In a few lines:
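In this cell-based screen, HEK 293 cultures received compound for one hour before Zika MR766 at MOI = 0.5. NS1 was quantified 24 hours later by TR-FRET, normalized to virus-free wells and infected wells.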

Test [5] addresses T1, Tyrosine-protein phosphatase non-receptor type substrate 1 (Homo sapiens) + Leukocyte surface antigen CD47 (Homo sapiens) (UniProt P78324+Q08722). The test is described as follows: CD47-SIRPalpha protein protein interaction - LANCE assay qHTS validation (AID 1347057; active means well fitted curve in the direction sought with a large enough effect in the signal ratio, with a control signal flat, not every such curve was filed as active; the % refers to the signal ratio). In a few lines: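 Inhibition of soluble CD47/SIRPalpha ectodomain association by titrated compounds, measured as 665/615 nm time-resolved FRET ratio after sequential 30 min room-temperature incubations.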
(In TR-FRET formats the signal depends on donor and acceptor labels being close together.)

Test [6] has as its target T1, Tyrosine-protein phosphatase non-receptor type substrate 1 (Homo sapiens) + Leukocyte surface antigen CD47 (Homo sapiens). The test can be described thus: CD47-SIRPalpha protein protein interaction - Alpha assay qHTS validation (AID 1347059).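 Further: bead proximity luminescence from CD47 binding SIRPalpha after compound preincubation with SIRPalpha.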 The method, boiled down: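 AlphaScreen signal between CD47-His (12.5 nM) and biotin-SIRPalpha (25 nM) soluble extracellular domains, bead-captured via Ni-NTA and streptavidin. Compounds, in 7-point titrations, met SIRPalpha 30 min before CD47; PBS pH 7.4 with 0.05% IGEPAL.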

The nature of test [7]: qHTS of pediatric cancer cell lines to identify multiple opportunities for drug repurposing: Primary screen for TC32 cells (AID 1347089). Further: nearly all actives have a fitted effect of over 60% in size. The method, boiled down:
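TC32 cells, 500-1,000/well in growth medium, compound-treated 48 h at 37 °C; viability from CellTiter-Glo luminescence. Primary screen: MIPE 11-point (0.78 nM–46 µM final), NPC 8-point (0.59 nM–46 µM final); confirmatory at 11-point dilutions.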

Test [8] is described as follows: qHTS of pediatric cancer cell lines to identify multiple opportunities for drug repurposing: Primary screen for DAOY cells (AID 1347090). Further: nearly all actives have a fitted effect of over 55% in size. In a few lines:
(§1)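 Cell viability, CellTiter-Glo luminescence; 500-1,000 cells/well, 8- or 11-point titration, 48 h compound exposure at 37 degrees C, 5% CO2. Controls: DMSO neutral, bortezomib 2.3 µM final as positive.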

Test [9] is described as follows: qHTS of pediatric cancer cell lines to identify multiple opportunities for drug repurposing: Primary screen for SJ-GBM2 cells (AID 1347091). The method, boiled down:
as §1

Test [10] deals with Atrial natriuretic peptide receptor 1 (Homo sapiens) (UniProt P16066). The test is described as follows: Natriuretic polypeptide receptor (hNpr1) antagonism - Pilot screen (AID 1347049; calls by dose curve;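 further: HEK293 cells with hNpr1 and GloSensor cGMP luciferase stimulated by 0.1 nM hNppA; agonist-evoked cGMP luminescence read 20 min after hNppA addition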). In a few lines:
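Receptor antagonism read as cGMP-dependent luminescence in hNpr1/pGS-40F HEK293 cells: pre-read after 30 min compound exposure, post-read 20 min after hNppA agonist at 0.1 nM final, all at room temperature, protected from light; A-71915 titration as control.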

Test [11] addresses Atrial natriuretic peptide receptor 2 (Homo sapiens) (UniProt P20594). The test is described as follows: Natriuretic polypeptide receptor (hNpr2) antagonism - Pilot subtype selectivity assay (AID 1347050; calls by dose curve). In a few lines: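 Antagonist mode: compounds (LOPAC1280, seven 1:5 dilutions) added 30 min before 1 nM hNppC stimulation of hNpr2-HEK293 cGMP-sensor cells; luminescence read before and 20 min after agonist at ambient temperature.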

Test [12] deals with Parathyroid hormone/parathyroid hormone-related peptide receptor (Homo sapiens) (UniProt Q03431). The test is described as follows: qHTS for PTHR1 Agonists: Optimization Screen against the NCGC LOPAC library (AID 1347079).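 Further: GloSensor cAMP luminescence in HEK-293 GP2 cells expressing human PTHR1 with IBMX.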 In a few lines:
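HEK-293 GP2 cells, PTHR1 + GloSensor cAMP; 3000 cells/well, o/n. Luciferin + IBMX 0.5mM each (stock), 1 hr 37C. Cpd titration, 1 hr 37C. Lum after 15 min RT. Ctrl M-PTH(1-15) top 10uM.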

Test [13] is described as follows: Identifying Small Molecule Inhibitors of Pancreatic Cancer Stem Cells (A278, Adherent) (AID 1259361). Further: nearly all actives have a fitted effect of over 35% in size. The method, boiled down: (§2)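 Cytotoxicity read by CellTiter-Glo luminescence after 48 h compound exposure at 37C; percent activity scaled between DMSO-treated cells and cell-free wells. Spheroid formats used cells pre-formed 14 days in stem cell media on hydrogel.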

Test [14] can be described thus: Identifying Small Molecule Inhibitors of Pancreatic Cancer Stem Cells (Panc1, Adherent) (AID 1259362). Further: potency means the concentration at half of the fitted maximal effect. Conditions: Potency: viability. In a few lines:
as §2

A short description of test [15]: P-glycoprotein substrates identified in KB-3-1 adenocarcinoma cell line, qHTS therapeutic library screen (AID 1346986). Further: nearly all actives have a fitted effect of over 60% in size. Conditions: KB-3-1 parental cells viability, CellTiter-Glo, 72 h; at 44.5 µM (top of the series) unless noted. The method, boiled down: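 Viability read by CellTiter-Glo after 72 h compound exposure in dose-response of KB-3-1 and KB-8-5-11 (P-gp-high) cells. Hits needed AC50 < 10 uM, >50% maximum response and curve class -1.1 to -2.4. Cherry-picks retested ± tariquidar, including pcDNA/MDR-19 HEK-293 pair.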

Test [16] is described as follows: Natriuretic polypeptide receptor (hNpr1) antagonism - Pilot counterscreen GloSensor control cell line (AID 1347045; calls by dose curve). The method, boiled down: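 Control counterscreen: luciferase cGMP-biosensor HEK293 cells (no Npr1) received compound for 30 min at room temperature after GloSensor substrate loading. Luminescence was measured before and 20 min after soluble guanylyl cyclase activation by 50 uM nitroprusside.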
For orientation: Counterscreens check selectivity or assay interference.

In test [17] the target is T1, Tyrosine-protein phosphatase non-receptor type substrate 1 (Homo sapiens) + Leukocyte surface antigen CD47 (Homo sapiens). The test can be described thus: CD47-SIRPalpha protein protein interaction - HTRF assay qHTS validation (AID 1347058; active means well fitted curve in the direction sought with a large enough effect in the signal ratio, not every such curve was filed as active; the % refers to the signal ratio). In a few lines: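 Soluble extracellular domains (6His-CD47, Avi-tag-biotinylated SIRPalpha) in PBS pH 7.4 with 0.05% IGEPAL CA-630. Compounds were preincubated 30 min at RT with CD47 and anti-His-Eu, then SIRPalpha and SAV-XL665 were added. TR-FRET 665/615 ratio.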

The nature of test [18]: Identifying Small Molecule Inhibitors of Pancreatic Cancer Stem Cells (SN12C, Adherent) (AID 1259358).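 Further: cell survival measured after 48 h of compound exposure.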 The method, boiled down:
as §2

Test [19] can be described thus: Identifying Small Molecule Inhibitors of Pancreatic Cancer Stem Cells (SN12C, Spheroid) (AID 1259360). The method, boiled down:
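Endpoint: ATP-based luminescence, 48 h drug exposure. Bortezomib at 9.2 uM final as full-kill control; DMSO vehicle as negative control; activity normalized between vehicle and cell-free wells.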

Inconclusive results are not listed. Some compounds were tested as several samples or in several runs, with calls that do not always agree. Calls of active or inactive are those of the source. Unless noted, the call rests on the fitted dose curve; in most records, active means well fitted curve in the direction sought with a large enough effect; inconclusive means small, poorly fitted or top-dose-only effect, or another doubt; inactive means no such curve, though single readings can be large; an effect the other way counts as inactive or inconclusive.

Sequence of Parathyroid hormone/parathyroid hormone-related peptide receptor (Homo sapiens) (Q03431 whole entry, looked up): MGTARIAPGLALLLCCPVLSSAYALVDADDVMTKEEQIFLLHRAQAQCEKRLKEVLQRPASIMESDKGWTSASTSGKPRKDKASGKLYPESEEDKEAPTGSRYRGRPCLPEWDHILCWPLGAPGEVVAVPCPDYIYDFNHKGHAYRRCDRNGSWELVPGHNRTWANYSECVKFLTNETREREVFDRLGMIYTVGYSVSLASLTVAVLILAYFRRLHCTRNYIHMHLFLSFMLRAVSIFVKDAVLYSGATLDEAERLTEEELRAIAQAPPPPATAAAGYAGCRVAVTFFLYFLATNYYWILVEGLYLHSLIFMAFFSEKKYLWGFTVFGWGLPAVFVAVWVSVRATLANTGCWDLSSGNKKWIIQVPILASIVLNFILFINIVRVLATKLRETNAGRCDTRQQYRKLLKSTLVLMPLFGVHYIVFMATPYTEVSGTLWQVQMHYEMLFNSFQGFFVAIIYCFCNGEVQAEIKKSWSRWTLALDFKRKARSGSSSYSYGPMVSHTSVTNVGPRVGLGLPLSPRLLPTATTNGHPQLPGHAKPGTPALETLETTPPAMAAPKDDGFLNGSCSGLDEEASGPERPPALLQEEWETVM
T1 sequence (P78324 whole entry, looked up, the tested form may be a part): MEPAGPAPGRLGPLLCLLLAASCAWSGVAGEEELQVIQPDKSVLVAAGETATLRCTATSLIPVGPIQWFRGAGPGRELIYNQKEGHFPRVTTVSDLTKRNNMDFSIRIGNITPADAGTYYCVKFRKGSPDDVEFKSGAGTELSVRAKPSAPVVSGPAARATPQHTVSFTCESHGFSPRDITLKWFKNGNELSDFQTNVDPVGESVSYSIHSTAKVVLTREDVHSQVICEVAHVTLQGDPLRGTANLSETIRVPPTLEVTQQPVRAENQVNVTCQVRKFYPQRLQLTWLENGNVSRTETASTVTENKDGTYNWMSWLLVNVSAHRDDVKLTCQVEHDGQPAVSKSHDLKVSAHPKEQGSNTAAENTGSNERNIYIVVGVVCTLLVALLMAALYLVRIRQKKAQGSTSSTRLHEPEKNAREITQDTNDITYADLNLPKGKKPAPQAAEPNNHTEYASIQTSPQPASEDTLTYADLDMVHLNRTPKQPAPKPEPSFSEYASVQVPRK
T1 sequence (Q08722 whole entry, looked up, the tested form may be a part): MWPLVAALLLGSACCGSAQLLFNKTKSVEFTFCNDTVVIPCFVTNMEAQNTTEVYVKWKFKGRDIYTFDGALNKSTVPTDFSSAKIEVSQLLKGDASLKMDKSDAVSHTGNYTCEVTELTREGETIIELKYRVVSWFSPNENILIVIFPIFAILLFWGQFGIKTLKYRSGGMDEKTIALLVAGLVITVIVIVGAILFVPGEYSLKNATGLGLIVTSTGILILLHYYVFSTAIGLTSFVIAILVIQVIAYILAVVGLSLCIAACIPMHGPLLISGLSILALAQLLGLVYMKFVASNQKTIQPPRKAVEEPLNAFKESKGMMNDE
Sequence of Atrial natriuretic peptide receptor 2 (Homo sapiens) (P20594 whole entry, looked up): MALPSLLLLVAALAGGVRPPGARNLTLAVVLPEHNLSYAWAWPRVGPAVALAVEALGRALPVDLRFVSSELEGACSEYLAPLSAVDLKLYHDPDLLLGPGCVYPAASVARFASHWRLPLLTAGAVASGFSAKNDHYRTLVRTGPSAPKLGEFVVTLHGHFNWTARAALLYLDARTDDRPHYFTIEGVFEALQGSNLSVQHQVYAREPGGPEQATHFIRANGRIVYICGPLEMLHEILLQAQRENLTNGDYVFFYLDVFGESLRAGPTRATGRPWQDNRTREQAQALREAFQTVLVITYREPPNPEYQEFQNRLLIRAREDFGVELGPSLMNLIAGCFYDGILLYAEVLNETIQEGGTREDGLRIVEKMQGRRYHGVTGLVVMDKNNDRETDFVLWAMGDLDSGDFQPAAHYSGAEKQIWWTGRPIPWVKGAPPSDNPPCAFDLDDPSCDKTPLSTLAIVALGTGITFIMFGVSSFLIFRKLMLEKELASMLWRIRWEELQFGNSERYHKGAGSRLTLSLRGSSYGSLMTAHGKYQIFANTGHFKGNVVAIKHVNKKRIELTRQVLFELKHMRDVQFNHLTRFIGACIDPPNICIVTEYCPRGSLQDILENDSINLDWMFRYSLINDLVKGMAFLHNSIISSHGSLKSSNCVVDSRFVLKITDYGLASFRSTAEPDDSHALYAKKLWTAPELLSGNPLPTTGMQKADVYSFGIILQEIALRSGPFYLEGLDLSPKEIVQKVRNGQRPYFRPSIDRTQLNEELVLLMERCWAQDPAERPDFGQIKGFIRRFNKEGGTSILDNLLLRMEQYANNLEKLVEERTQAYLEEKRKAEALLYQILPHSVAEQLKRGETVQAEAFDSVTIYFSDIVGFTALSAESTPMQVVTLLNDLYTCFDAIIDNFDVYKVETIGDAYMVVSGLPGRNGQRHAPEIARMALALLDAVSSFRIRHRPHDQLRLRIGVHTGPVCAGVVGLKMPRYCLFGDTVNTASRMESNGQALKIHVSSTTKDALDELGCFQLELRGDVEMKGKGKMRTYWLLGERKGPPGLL
Sequence of Atrial natriuretic peptide receptor 1 (Homo sapiens) (P16066 whole entry, looked up): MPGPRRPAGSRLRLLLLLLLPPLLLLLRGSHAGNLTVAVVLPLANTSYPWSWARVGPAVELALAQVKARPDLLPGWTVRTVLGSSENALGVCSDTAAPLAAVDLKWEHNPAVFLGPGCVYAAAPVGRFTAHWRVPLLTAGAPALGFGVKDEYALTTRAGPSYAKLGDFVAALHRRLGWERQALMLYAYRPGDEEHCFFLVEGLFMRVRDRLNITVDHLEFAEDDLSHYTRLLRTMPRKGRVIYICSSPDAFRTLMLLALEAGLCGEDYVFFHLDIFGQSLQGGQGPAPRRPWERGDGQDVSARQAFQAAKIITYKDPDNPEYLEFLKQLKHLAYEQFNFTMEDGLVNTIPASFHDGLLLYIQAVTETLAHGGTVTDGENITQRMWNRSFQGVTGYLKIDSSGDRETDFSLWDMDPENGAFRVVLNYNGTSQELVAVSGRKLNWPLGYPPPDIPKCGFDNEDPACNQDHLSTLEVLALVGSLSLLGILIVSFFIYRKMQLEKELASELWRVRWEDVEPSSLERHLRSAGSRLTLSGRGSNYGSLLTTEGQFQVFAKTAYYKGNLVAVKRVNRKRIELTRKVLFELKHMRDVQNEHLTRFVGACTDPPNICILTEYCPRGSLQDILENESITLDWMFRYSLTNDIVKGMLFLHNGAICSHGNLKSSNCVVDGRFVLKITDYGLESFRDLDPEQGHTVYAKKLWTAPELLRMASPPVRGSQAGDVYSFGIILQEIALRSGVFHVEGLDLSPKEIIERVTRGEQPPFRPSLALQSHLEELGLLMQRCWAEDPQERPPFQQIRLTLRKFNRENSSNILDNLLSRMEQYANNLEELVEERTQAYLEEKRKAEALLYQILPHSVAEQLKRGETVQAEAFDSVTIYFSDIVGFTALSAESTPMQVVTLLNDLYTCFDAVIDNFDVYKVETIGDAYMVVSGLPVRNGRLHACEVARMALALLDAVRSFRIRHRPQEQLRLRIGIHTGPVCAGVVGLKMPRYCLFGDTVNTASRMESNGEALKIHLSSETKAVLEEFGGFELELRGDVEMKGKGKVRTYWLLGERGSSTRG

As for `CC(=O)c1ccc2c(c1)N(CCCN(C)C)c1ccccc1S2`, the Potency result in [1], in test [3], in test [4], in test [7], in test [8] and in test [9] was “inactive” in each case. The outcome in test [2], in [5] and in [6] was inactive.

`CC1=C(CC(=O)O)c2cc(F)ccc2/C1=C\c1ccc(S(C)=O)cc1` (centres undefined): the Potency entry in test [1], in [3], in [11], in test [4], in test [12] and in [7] was “inactive” throughout. For the same molecule, the Potency entry in test [8] and in [9] was “inactive” in each case. Moreover, the call in test [2] and in [10] was inactive.

On to `CCCc1c(OCCCCc2nn[nH]n2)ccc(C(C)=O)c1O`, for which the Potency entry in test [1], in test [3], in [4], in [7], in [8] and in test [9] was “inactive” each time. The call in [2] was inactive.

`O=C1Nc2ccc(Cl)cc2[C@@](C#CC2CC2)(C(F)(F)F)O1`: the Potency entry in test [1], in test [4] and in test [7] was “inactive” throughout. Further, the molecule was called inactive in test [2]. In addition, the IC50 (viability decrease) in [13] is 48.1 µM (active). In test [14], the Potency was 48.1 µM (active).

Consider `CCOc1ccc2ccccc2c1C(=O)N[C@@H]1C(=O)N2[C@@H]1SC(C)(C)[C@@H]2C(=O)O`, for which the Potency result in test [1], in test [3], in test [4], in test [7], in test [8] and in test [9] was “inactive” each time. In test [2], the result was inactive.

As to `N[C@@H](CSCCCO)C(=O)O`, the Potency entry in [1], in [3], in test [4], in test [7], in test [8] and in test [9] was “inactive” in each case. Besides, the call in [2] was inactive.

For the molecule `COc1ccc2[nH]c(S(=O)Cc3ncc(C)c(OC)c3C)nc2n1` (centres undefined), the Potency result in test [1], in [3], in test [4], in [7], in test [8] and in test [9] was “inactive” throughout. Besides, the result in test [2] and in test [15] was inactive.

For `Cc1cc(C(C#N)c2ccc(Cl)cc2)c(Cl)cc1NC(=O)c1cc(I)cc(I)c1O` (centres undefined), the Potency entry in [1] and in test [4] was “inactive” in each case. In addition, the call in test [2] and in test [15] was inactive. In addition, the Potency in [3] was 16.4 µM (active) and inactive.

`Cc1cc(N)c2ccccc2[n+]1CCCCCCCCCC[n+]1c(C)cc(N)c2ccccc21`: the Potency result in [1], in test [3], in [11] and in test [12] was “inactive” throughout. The outcome in test [2], in [16], in [10], in test [5] and in [6] was inactive.

In the case of `Nc1nc2c(ncn2CCC(CO)CO)c(=O)[nH]1`, the Potency result in [1], in test [3], in [4], in test [7], in [8] and in test [9] was “inactive” throughout. Further, in test [2], the result was inactive.

For the molecule `COc1ccc(Cl)cc1C(=O)NCCc1ccc(S(=O)(=O)NC(=O)NC2CCCCC2)cc1`, the Potency entry in test [1], in test [11], in test [4], in test [12], in [7] and in [8] was “inactive” throughout. In test [9], the Potency result is “inactive”. For the same molecule, the molecule was classed as inactive in test [2], in test [15], in test [16], in [10], in test [5] and in test [17]. Also, the result in test [6] was inactive.

On to `Oc1cn2c(n1)Nc1ccc(Cl)c(Cl)c1C2`, for which the Potency entry in [1], in test [14], in test [4], in test [7], in test [8] and in [9] was “inactive” throughout. Moreover, the result in test [2], in [18] and in test [19] was inactive. In test [13], the IC50 (viability decrease) entry is “inactive”.
